Results as given in ChEMBL document CHEMBL1961873, “Compounds: GSK PKIS; Assays: Nanosyn kinase panel” (2012).
Values joined by “and” are separate entries in the source; they are usually repeats but may differ in a detail not shown here. Identical values can stand only once.

Tests used:
[1] = target: Tyrosine-protein kinase Fyn (Homo sapiens) (UniProt P06241); conditions: at 1 µM
[2] = target: Tyrosine-protein kinase HCK (Homo sapiens) (UniProt P08631); conditions: at 0.1 µM
[3] = target: Tyrosine-protein kinase HCK (Homo sapiens) (UniProt P08631); conditions: at 1 µM
[4] = target: Insulin-like growth factor 1 receptor (Homo sapiens) (UniProt P08069); conditions: at 0.1 µM
Insulin-like growth factor 1 receptor (Homo sapiens), sequence (P08069 31-736 limits assumed): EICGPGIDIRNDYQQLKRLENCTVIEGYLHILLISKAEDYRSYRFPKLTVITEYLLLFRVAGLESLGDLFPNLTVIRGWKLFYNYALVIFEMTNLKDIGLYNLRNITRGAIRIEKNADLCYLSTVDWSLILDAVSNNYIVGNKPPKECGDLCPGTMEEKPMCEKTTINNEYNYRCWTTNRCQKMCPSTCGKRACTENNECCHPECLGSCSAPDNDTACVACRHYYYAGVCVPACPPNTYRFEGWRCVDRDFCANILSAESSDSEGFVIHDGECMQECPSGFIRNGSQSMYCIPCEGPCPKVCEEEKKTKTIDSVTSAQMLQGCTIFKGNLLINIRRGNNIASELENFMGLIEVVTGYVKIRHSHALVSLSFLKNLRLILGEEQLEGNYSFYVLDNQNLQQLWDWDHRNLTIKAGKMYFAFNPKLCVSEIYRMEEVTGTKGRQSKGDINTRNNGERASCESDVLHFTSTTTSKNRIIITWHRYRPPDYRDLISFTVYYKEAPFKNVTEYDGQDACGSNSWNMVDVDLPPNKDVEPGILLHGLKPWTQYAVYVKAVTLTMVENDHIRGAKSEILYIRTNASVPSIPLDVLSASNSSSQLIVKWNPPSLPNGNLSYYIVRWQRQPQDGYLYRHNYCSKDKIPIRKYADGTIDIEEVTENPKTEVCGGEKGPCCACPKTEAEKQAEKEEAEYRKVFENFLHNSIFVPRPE
Insulin-like growth factor 1 receptor (Homo sapiens), sequence (P08069 741-1367 limits assumed): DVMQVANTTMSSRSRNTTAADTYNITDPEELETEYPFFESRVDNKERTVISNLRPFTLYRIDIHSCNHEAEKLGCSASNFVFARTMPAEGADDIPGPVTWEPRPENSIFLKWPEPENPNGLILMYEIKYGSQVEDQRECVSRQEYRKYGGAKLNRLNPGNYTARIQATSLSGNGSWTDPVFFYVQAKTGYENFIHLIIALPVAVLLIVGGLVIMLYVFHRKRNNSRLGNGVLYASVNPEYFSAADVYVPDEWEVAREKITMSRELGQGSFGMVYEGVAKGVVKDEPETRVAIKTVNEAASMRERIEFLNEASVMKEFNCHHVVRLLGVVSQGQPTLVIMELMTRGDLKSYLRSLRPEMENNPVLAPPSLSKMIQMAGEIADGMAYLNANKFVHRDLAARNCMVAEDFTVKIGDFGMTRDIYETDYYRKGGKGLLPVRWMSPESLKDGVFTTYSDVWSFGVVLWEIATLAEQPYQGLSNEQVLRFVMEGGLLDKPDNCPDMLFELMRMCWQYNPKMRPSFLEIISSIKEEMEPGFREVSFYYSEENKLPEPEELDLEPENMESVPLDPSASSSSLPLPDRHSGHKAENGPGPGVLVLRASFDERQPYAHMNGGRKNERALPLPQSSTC

[5] = target: Insulin-like growth factor 1 receptor (Homo sapiens) (UniProt P08069); conditions: at 1 µM
[6] = target: Insulin receptor (Homo sapiens) (UniProt P06213); conditions: at 0.1 µM
[7] = target: Insulin receptor (Homo sapiens) (UniProt P06213); conditions: at 1 µM
[8] = target: Insulin receptor-related protein (Homo sapiens) (UniProt P14616); conditions: at 0.1 µM
[9] = target: Insulin receptor-related protein (Homo sapiens) (UniProt P14616); conditions: at 1 µM
[10] = target: T1, Tyrosine-protein kinase ITK/TSK (Homo sapiens) (UniProt Q08881); conditions: at 0.1 µM
T1 sequence (whole entry): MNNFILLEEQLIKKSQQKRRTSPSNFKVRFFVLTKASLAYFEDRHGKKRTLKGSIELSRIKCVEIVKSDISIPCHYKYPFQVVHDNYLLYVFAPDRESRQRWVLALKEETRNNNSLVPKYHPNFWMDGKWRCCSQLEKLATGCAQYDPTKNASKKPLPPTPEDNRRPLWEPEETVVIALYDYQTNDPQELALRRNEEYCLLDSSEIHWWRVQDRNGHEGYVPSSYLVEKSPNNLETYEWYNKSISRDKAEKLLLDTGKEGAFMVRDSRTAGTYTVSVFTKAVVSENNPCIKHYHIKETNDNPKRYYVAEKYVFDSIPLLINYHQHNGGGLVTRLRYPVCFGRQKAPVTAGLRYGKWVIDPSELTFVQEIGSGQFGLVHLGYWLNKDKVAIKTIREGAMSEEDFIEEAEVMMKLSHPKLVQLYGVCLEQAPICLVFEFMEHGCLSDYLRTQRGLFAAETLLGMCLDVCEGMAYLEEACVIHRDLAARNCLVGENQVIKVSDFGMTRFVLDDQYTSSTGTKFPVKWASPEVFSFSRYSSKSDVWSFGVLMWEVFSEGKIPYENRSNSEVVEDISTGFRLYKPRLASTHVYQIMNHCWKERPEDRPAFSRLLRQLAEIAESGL

[11] = target: T1, Tyrosine-protein kinase ITK/TSK (Homo sapiens); conditions: at 1 µM
[12] = target: Tyrosine-protein kinase JAK1 (Homo sapiens) (UniProt P23458); conditions: at 0.1 µM
[13] = target: Tyrosine-protein kinase JAK1 (Homo sapiens) (UniProt P23458); conditions: at 1 µM
[14] = target: Tyrosine-protein kinase JAK2 (Homo sapiens) (UniProt O60674); conditions: at 0.1 µM
[15] = target: Tyrosine-protein kinase JAK2 (Homo sapiens) (UniProt O60674); conditions: at 1 µM
[16] = target: T2, Tyrosine-protein kinase JAK3 (Homo sapiens) (UniProt P52333); conditions: at 0.1 µM
T2 sequence (whole entry): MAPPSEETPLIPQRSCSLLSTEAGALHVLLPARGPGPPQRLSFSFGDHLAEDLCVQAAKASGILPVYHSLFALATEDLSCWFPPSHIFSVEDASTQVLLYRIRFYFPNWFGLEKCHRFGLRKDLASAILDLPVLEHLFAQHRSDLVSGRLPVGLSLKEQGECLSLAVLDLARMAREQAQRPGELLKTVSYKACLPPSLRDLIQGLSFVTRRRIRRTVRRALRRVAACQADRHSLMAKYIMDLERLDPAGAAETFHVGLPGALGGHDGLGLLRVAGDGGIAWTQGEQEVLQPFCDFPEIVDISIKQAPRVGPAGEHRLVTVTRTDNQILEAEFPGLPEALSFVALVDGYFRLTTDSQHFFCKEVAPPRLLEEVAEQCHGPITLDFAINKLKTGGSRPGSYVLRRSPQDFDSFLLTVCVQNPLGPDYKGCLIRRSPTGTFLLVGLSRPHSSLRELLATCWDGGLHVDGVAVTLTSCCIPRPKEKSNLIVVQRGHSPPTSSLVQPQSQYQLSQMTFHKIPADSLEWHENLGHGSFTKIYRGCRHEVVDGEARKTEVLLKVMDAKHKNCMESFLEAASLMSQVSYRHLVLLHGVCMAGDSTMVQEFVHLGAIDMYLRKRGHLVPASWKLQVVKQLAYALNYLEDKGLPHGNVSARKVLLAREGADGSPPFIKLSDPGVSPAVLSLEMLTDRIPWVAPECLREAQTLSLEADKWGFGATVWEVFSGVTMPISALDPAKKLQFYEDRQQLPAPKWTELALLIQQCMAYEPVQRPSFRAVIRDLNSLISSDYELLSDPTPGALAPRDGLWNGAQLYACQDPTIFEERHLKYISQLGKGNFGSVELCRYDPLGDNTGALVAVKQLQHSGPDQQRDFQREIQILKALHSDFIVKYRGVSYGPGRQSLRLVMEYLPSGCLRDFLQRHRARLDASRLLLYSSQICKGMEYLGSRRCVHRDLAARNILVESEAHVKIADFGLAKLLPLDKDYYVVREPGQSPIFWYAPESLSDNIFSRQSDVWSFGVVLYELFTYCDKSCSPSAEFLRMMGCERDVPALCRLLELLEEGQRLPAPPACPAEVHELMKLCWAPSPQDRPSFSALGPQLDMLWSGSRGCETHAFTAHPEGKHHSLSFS

[17] = target: T2, Tyrosine-protein kinase JAK3 (Homo sapiens); conditions: at 1 µM
[18] = target: Vascular endothelial growth factor receptor 2 (Homo sapiens) (UniProt P35968); conditions: at 0.1 µM
Vascular endothelial growth factor receptor 2 (Homo sapiens), sequence (P35968 whole entry): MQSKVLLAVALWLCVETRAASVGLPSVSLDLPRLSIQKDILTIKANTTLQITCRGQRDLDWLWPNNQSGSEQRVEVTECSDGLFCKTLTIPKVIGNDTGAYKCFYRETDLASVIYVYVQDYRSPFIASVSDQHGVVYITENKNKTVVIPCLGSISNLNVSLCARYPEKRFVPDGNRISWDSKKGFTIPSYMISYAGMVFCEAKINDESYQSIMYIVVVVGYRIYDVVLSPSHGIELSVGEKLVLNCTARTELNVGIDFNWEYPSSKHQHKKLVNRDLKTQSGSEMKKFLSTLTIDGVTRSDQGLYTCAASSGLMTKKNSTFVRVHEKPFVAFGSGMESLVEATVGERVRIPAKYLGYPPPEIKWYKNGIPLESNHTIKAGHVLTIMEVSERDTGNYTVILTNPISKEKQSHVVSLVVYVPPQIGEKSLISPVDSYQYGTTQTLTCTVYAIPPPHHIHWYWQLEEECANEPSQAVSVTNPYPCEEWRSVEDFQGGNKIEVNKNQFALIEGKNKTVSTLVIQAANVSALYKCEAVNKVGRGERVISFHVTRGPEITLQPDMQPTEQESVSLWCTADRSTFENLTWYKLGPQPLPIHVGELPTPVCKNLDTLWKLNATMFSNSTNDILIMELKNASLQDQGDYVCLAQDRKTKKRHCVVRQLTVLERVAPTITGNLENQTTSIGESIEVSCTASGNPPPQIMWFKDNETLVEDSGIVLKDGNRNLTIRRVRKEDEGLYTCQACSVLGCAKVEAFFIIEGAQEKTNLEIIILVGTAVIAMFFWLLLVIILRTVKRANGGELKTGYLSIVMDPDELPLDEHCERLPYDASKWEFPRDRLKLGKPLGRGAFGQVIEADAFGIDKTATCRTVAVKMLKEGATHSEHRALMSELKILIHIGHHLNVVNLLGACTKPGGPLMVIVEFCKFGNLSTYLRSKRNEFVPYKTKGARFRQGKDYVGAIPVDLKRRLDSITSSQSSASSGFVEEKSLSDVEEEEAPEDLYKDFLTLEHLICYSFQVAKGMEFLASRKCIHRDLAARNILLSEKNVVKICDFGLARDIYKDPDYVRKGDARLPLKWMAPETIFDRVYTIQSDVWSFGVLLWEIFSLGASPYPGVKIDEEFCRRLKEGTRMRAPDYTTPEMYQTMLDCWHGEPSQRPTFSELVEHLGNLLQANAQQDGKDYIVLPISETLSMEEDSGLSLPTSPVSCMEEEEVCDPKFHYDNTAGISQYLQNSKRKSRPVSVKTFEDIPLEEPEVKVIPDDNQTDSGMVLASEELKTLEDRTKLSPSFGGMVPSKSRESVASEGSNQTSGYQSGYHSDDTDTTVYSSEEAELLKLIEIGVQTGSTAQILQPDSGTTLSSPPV

[19] = target: Vascular endothelial growth factor receptor 2 (Homo sapiens) (UniProt P35968); conditions: at 1 µM
[20] = target: Mast/stem cell growth factor receptor Kit (Homo sapiens) (UniProt P10721); conditions: at 0.1 µM;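 also: values are mean inhibition of KIT, from the GSK PKIS dataset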
Mast/stem cell growth factor receptor Kit (Homo sapiens), sequence (P10721 whole entry): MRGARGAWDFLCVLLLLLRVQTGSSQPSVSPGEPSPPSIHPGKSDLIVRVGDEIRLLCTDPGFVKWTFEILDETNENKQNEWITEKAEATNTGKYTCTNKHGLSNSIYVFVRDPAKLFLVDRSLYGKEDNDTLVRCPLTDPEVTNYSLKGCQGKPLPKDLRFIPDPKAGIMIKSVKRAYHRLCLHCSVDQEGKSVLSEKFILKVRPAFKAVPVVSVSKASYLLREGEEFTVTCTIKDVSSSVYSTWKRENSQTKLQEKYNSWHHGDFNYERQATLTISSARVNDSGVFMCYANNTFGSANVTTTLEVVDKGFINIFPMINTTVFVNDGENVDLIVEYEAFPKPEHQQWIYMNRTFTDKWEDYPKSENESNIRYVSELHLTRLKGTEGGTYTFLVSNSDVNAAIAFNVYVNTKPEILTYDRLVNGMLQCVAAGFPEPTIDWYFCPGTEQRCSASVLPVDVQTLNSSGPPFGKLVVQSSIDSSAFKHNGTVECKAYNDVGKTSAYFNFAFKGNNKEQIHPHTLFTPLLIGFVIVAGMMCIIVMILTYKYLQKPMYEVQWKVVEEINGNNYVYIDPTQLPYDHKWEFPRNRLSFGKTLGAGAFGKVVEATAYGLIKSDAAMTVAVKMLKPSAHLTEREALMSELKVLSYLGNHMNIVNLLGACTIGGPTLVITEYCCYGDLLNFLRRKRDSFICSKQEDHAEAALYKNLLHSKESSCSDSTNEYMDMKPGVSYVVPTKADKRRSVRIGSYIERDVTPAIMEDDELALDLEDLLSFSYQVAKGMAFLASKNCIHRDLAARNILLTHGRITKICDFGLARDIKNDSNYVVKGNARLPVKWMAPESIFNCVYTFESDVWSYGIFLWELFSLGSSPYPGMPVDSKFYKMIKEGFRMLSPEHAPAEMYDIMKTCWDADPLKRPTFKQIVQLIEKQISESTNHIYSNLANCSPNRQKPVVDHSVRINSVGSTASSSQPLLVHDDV

Tyrosine-protein kinase Fyn (Homo sapiens), sequence (P06241 2-537 limits assumed): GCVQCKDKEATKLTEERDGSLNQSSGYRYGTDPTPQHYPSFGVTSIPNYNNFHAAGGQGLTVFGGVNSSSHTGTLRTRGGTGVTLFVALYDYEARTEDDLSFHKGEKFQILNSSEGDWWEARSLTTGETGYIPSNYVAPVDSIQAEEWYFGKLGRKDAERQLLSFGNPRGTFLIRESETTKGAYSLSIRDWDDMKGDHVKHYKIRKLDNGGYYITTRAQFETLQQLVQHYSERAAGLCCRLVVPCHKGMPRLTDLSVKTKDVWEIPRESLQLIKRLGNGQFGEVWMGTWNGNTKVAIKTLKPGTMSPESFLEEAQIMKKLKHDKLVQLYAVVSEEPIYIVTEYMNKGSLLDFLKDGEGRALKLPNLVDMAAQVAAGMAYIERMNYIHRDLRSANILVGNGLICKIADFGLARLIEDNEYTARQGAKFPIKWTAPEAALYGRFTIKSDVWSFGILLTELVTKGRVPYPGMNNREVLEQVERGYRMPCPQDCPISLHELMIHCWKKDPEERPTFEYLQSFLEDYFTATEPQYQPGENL
Tyrosine-protein kinase HCK (Homo sapiens), sequence (P08631 2-526 limits assumed): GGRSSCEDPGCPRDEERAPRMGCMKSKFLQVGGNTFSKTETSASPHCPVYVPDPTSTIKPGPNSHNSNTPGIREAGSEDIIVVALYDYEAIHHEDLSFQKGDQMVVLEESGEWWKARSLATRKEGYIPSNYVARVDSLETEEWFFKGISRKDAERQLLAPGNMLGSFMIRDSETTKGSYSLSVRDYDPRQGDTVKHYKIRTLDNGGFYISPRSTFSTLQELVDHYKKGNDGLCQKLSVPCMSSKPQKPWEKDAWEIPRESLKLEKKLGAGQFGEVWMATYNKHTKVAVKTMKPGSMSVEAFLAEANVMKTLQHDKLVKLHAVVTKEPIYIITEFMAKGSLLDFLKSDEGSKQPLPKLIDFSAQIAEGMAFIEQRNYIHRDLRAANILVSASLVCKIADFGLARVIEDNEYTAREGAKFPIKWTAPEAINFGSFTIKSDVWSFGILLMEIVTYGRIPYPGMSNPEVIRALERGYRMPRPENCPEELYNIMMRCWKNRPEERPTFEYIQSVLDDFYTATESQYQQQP

Structure (SMILES)	inhibition [1]	inhibition [2]	inhibition [3]	inhibition [4]	inhibition [5]	inhibition [6]	inhibition [7]	inhibition [8]	inhibition [9]	inhibition [10]	inhibition [11]	inhibition [12]	inhibition [13]	inhibition [14]	inhibition [15]	inhibition [16]	inhibition [17]	inhibition [18]	inhibition [19]	inhibition [20]
Nc1ncnc2occ(-c3ccc(NC(=O)Nc4cc(C(F)(F)F)ccc4F)cc3)c12	24.3% and 15.7%	9.61% and 2.25%	46.5% and 31.6%	11.3% and 1.32%	10.7% and 0.73%	2.86% and 1.65%	13.2% and 8.78%	1.56% and -3.07%	1.62% and -3%	2.22% and -1.63%	7.9% and 3.04%	-0.01% and -6.67%	8.18% and -2.37%	2.05% and -0.57%	18.8% and 7.54%	-0.84% and 0.28%	1.36% and 1%	63.8% and 54%	71.1% and 78.2%	90.2% and 85.7%
CC1=C(C(=O)Nc2ccc3[nH]ncc3c2)C(c2ccc(F)cc2)N=C(c2ccc(C(F)(F)F)nc2)N1 (stereo not given)	3.27%	4.24%	12.2%	3.5%	3.35%	3.82%	1.7%	1.92%	1.25%	1.64%	2.33%	1.34%	1.91%	1.27%	2.08%	0.58%	1.34%	5.88%	9.39%	4.11%
CCOc1ccc2c(-c3ccnc(Nc4cc(OC)cc(C(F)(F)F)c4)n3)cnn2n1	13.1%	3.74%	4.95%	8.6%	7.42%	-0.85%	1.65%	-0.39%	0.03%	0.24%	1.63%	-2.13%	6.23%	1.22%	5.38%	0.66%	9.24%	4.19%	19.1%	7.32%
c1ccc(-c2n[nH]cc2-c2ccnc(-c3ccc(OCCn4ccnc4)cc3)c2)nc1	7.07%	1.8%	9.8%	6.59%	2.24%	2.91%	2.56%	-0.75%	-0.28%	0.01%	2.03%	0.34%	6.98%	0.38%	3.12%	-0.46%	4.76%	19.9%	65.9%	1.62%
CNC(=O)c1cncc(/C=C/c2ccccc2C)c1	10.8%	6.15%	20.1%	3.6%	6.92%	2.85%	2.34%	4.17%	2.86%	1.32%	2.59%	6.31%	12.7%	1.48%	1.45%	-0.66%	0.49%	4.29%	7.71%	5.02%
O=C1Nc2ccccc2/C1=C1\CCc2cc(O)ccc21	7.65%	6.34%	14.6%	4.61%	12.5%	7.96%	23%	3.81%	2.83%	3.68%	14.6%	3.42%	12.7%	1.74%	3.79%	-0.09%	13.3%	10.5%	37.8%	66.3%
O=C(O[C@H]1CN[C@H](C#Cc2cc3ncnc(Nc4ccc5c(ccn5Cc5cc(F)ccc5F)c4)c3s2)C1)N1CCOCC1	0.77%	4.89%	8.93%	2.56%	2.8%	6.64%	2.68%	1.67%	2.01%	1.67%	2.55%	5.05%	1.68%	1.8%	1.6%	-1.37%	0.4%	3.78%	10.6%	2.29%
CN(c1ccc(NC(=O)NCCN2CCOCC2)cc1)c1ccnc(Nc2ccc(CS(C)(=O)=O)cc2)n1	1.63%	1.67%	13.6%	3.76%	4.94%	0.64%	4%	2.7%	2.84%	1.76%	9.06%	3.28%	15%	0.02%	9.94%	-0.77%	7.15%	7.07%	34.8%	60.2%
Cc1ccc(-c2cc3c(NC(=O)C4CC4)ncnc3o2)cc1	5.49%	7.39%	21.8%	5.44%	5.98%	5.37%	5.18%	5.59%	2.34%	1.76%	2.63%	2.29%	1.7%	2.06%	2.55%	-0.9%	2.42%	6.12%	13.4%	8.72%
N#Cc1ccc2c(-c3ccnc(NC4CC4)n3)c(-c3ccc(F)cc3)nn2c1	0.92%	1.95%	1.1%	1.58%	-2.63%	0.02%	-1.67%	-0.15%	0.6%	0.02%	0.51%	0.46%	0.31%	-0.51%	-0.42%	-1.62%	-1.11%	1.86%	14.6%	3.02%
Cc1cc(O)cc(C)c1/C=C/c1cncc(C(N)=O)c1	36.2%	15.2%	65.3%	5.33%	2.8%	3.56%	2.45%	1.49%	1.71%	1.53%	2.12%	-0.72%	2.56%	2.3%	2.93%	-0.77%	1.29%	4.56%	6.58%	16.3%
CNC(=O)c1ncccc1Nc1nc(Nc2cc3c(cc2OC)CCCN3C(=O)CN(C)C)nc2[nH]ccc12	2.48%	5.56%	8.62%	97%	97.9%	100%	98.1%	78.2%	94.3%	1.95%	2.8%	4.62%	-0.74%	1.24%	1.63%	2.81%	0.89%	4.97%	5.02%	5.24%
CCS(=O)(=O)c1ccc(OC)c(Nc2ncc(-c3cccc(C(C)=O)c3)o2)c1	71.4%	11%	71.2%	1.64%	3.11%	2.36%	2.68%	2.22%	3.18%	0.98%	2.71%	0.61%	6.56%	0.16%	1.8%	-1.13%	1.72%	16.4%	58.9%	19.7%
CN1CCC(n2cnc(-c3ccc(F)cc3)c2-c2ccnc(NCCO)n2)CC1	1.8%	3.07%	9.14%	3.65%	4.78%	2.63%	3.28%	3.34%	2.39%	1.66%	2.24%	4.93%	7.32%	0.46%	1.42%	-2.19%	-0.11%	5.3%	9.32%	4.45%
